The structures appear in SMILES notation. Screen size: about 290,000 compounds; about 570 (0.2%) were called active. About 1% were inconclusive and are not listed. No stated cut-off is given here; in the data, active means inhibition mostly above about 51% (no sharp cut-off); inconclusive means no clear call, values can overlap the other calls; inactive means mostly below about 53%. This excerpt belongs to a sample that is enriched for actives.

The experiment addresses Voltage-dependent N-type calcium channel subunit alpha-1B (Homo sapiens) (UniProt Q00975). The experiment can be described thus: disruptors of CaV2.2 binding to Mint1 – biochemical, HTRF (AID 2073). Conditions: HTRF protein-protein interaction, Mint1-CaV2.2, at 20 µM, stronger effect = higher value.
Where [1] appears, read: measured here: average of repeat tests.

Sequence of Voltage-dependent N-type calcium channel subunit alpha-1B (Homo sapiens) (Q00975 whole entry, looked up): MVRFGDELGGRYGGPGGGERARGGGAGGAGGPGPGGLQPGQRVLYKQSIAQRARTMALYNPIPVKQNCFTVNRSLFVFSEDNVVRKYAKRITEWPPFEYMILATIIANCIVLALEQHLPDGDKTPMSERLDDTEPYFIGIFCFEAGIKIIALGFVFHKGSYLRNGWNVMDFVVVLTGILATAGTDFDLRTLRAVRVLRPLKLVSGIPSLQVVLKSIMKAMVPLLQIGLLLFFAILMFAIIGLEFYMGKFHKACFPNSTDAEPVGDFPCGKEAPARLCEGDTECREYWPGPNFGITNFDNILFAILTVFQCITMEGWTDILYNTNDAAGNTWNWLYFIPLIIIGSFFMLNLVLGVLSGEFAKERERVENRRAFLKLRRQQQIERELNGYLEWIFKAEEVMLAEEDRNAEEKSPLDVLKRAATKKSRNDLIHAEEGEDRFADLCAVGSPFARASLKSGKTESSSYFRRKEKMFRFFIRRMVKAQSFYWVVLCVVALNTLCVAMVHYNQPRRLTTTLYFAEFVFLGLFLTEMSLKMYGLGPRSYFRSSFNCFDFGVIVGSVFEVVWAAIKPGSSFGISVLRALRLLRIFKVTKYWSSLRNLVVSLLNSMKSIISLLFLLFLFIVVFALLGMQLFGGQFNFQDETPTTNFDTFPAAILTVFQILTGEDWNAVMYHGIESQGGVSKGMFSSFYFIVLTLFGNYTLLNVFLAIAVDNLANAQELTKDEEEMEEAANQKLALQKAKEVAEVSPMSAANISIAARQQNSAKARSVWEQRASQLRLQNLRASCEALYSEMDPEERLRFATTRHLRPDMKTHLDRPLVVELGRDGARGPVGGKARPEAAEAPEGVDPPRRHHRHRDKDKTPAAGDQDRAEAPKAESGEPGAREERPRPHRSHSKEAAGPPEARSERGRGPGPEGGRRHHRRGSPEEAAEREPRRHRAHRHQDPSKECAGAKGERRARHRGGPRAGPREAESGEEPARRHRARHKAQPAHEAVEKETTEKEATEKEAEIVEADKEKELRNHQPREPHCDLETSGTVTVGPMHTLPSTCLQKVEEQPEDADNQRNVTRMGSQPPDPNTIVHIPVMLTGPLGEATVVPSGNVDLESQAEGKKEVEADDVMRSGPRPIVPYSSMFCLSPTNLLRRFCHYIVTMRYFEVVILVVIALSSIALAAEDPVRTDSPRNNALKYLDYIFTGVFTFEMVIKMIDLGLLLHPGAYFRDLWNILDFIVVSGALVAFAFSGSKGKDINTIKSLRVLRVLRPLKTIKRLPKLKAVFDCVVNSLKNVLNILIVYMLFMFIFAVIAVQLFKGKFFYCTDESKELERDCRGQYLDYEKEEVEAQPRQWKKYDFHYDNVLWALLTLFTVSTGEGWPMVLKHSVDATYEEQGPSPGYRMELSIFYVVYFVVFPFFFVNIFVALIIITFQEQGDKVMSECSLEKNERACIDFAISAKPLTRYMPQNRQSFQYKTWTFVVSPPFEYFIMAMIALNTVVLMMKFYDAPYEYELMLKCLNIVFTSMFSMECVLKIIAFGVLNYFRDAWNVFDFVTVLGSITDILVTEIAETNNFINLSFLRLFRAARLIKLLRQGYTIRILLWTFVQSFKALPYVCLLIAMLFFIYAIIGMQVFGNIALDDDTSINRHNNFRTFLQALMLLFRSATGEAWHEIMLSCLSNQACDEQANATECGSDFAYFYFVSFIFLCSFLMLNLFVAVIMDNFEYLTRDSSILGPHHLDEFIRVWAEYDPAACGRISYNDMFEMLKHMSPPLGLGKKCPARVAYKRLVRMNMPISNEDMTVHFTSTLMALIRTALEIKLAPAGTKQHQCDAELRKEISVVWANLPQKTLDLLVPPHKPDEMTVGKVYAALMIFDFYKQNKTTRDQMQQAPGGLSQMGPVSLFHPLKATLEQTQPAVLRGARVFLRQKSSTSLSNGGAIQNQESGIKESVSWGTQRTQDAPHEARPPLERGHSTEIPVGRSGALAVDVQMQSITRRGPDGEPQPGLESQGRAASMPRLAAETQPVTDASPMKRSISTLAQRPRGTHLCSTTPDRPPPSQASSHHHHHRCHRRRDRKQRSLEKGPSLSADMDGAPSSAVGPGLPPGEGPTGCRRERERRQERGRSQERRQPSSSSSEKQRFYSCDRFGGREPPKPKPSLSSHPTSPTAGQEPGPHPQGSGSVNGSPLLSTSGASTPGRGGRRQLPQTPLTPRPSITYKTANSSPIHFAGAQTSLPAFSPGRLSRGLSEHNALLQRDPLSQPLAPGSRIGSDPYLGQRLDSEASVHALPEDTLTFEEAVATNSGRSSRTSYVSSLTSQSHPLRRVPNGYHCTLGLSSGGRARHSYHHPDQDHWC

What is called inhibition is the relative decrease from the control value, in per cent. `Cn1nc(C(F)(F)F)c(-c2ccc(Br)cc2)c1NC(=O)c1nccnc1C(=O)O`: the inhibition was 0.4% (inactive).

For the molecule `O=c1[nH]c(SCc2n[nH]c(=S)n2-c2ccccc2)nc2sc3c(c12)CCC3`, the inhibition is 17.3% (inactive). Turning to `N#Cc1ccc(N=c2ssnc2Cl)cc1`, the inhibition was 44.2% (inactive). For the molecule `COc1ccc(CCNC(=O)C2CC(c3cc(C(F)(F)F)cc(C(F)(F)F)c3)=NO2)cc1` (stereo unspecified), the inhibition was 0.2% (inactive). `COc1ccc(OC)c(N=c2ssnc2Cl)c1`: the inhibition is 27.6% (inactive).

Regarding `O=C1N=C(N2CCN(c3ccccc3)CC2)S/C1=C\c1ccco1`, the inhibition was 37.7% (inactive). Regarding `COc1cccc(C(=O)Nc2ccc3c(c2)C(=O)NC3=O)c1`, the inhibition is 11.6% (inactive). In the case of `CCOC(=O)C1=C(O)c2ccccc2C(=O)/C1=C\c1ccc(CC)cc1`, the inhibition was 54.8% (active). For `CCOC(=O)c1cc2c(N)c(C(=O)c3cc(C#N)c(SC)nc3C)sc2nc1C`, the inhibition is 8.2% (inactive). As for `CCNc1nc(-c2cc(C)n(Cc3ccco3)c2C)cs1`, the inhibition was 71.4% (inactive). The inhibition under setting [1] is -8.8%. With `CC(=O)Nc1ccc(S(=O)(=O)N2CCN(S(=O)(=O)N3CCOCC3)CC2)cc1`, the inhibition was -2.3% (inactive).

As to `CCOC(=O)c1ccc(N=NN(C)C)cc1`, the inhibition was -7% (inactive). In the case of `O=C(c1cccc(C(=O)N(c2ccccn2)C2CCCCC2)c1)N(c1ccccn1)C1CCCCC1`, the inhibition is -10.9% (inactive). As for `O=C(COC(=O)c1cc(-c2ccco2)nc2ccccc12)NCc1ccccc1`, the inhibition is 25.4% (inactive).

On to `NNC(=O)c1cccc(O)c1`, for which the inhibition is 19.5% (inactive). Same read-out and setting: the same measure for `N#Cc1c(C(F)(F)F)cc(C2CC2)[nH]c1=O`: 6.1% (inactive). Regarding `Cc1ncoc1C(=O)Nc1ncc([N+](=O)[O-])s1`, the inhibition was 68% (active).

For the molecule `CCN1CCN(CCCNC(=O)Cn2nc(C)n3nc(-c4ccccc4)cc3c2=O)CC1`, the inhibition is 12.1% (inactive).

For `Oc1ccc(N=C/C=C/c2ccc(Br)cc2)cc1-c1nc2ccccc2s1`, the inhibition is 62.9% (active). On to `O=C1N=C(N2CCN(c3ccccc3)CC2)S/C1=C/c1ccco1`, for which the inhibition is -5% (inactive). On the same count and under the same terms, the same measure for `COC(=O)C1C(O)=C(C=NC2CCCCC2)C(=O)CC1(C)C` (stereo unspecified): 10.7% (inactive). As for `O=C(NCCCN1CCOCC1)c1sc2cc(F)ccc2c1Cl`, the inhibition was -0.7% (inactive).

Take `CC(C)c1csc(CN2CCN(Cc3ccccc3)C(CCO)C2)n1` (stereo unspecified): the inhibition was 11.5% (inactive). As for `CC(C)Oc1cccc(C(=O)C2CCCN(C(=O)c3ccsc3)C2)c1` (stereo unspecified), the inhibition was -8.4% (inactive).

On to `CC(Oc1ccc(F)cc1Br)c1nc2ccccc2c(=O)[nH]1` (stereo unspecified), for which the inhibition is 10.2% (inactive). As to `CCc1ccc(C(=O)NNc2ccc(Cl)cc2)cc1`, the inhibition is -10.8% (inactive). For `Cc1ccc(-n2c(=O)c3cc4c(=O)n(-c5ccc(C)c(C)c5)c(=O)c4c(C(=O)c4ccc(C(=O)O)cc4)c3c2=O)cc1C`, the inhibition was 85% (active). On to `COc1cc2c(cc1NC(=O)C(C)OC(=O)c1ccc(S(=O)(=O)Nc3ccccc3Cl)cc1)oc1ccccc12` (stereo unspecified), for which the inhibition is 56.6% (active). As to `Cc1ccccc1/C=C1\SC(=S)N(/N=C/c2cc([N+](=O)[O-])ccc2O)C1=O`, the inhibition was 5.4% (inactive). Regarding `Cc1c(Cl)cccc1NC(=O)CCCN1C(=O)c2cccnc2C1=O`, the inhibition was 3.3% (inactive). Consider `CCOC(=O)CSc1nnc(-c2cccnc2)n1C`, for which the inhibition was 0.8% (inactive). Consider `COc1ccc(Nc2c(-c3ccc(OC)cc3)nc3cnccn23)cc1`, for which the inhibition is -9.1% (inactive). For `CCCOc1ccc(/C=C2\SC(N)=NC2=O)cc1OC`, the inhibition is -3% (inactive).

As for `CN1CCN(S(=O)(=O)c2cccc(C(=O)Oc3ccccc3Cl)c2)CC1`, the inhibition is 14.6% (inactive). Regarding `O=C(O)CSC(C(=O)Nc1ccc(Br)cc1)c1ccc(Cl)cc1` (stereo unspecified), the inhibition is 9.9% (inactive). As to `Nc1c(C(=O)Nc2ccccc2)sc2nc3c(c(-c4ccco4)c12)CCC3`, the inhibition is 29.5% (inactive). The same measure, in the same setting: the same measure for `Cc1cc(C)cc(Nc2nc(-c3ccc(S(=O)(=O)N4CCCC4)cc3)cs2)c1`: 67.2% (active); for `CC(C)CC(NC(=O)c1ccccc1)C(=O)N/N=C/c1ccco1` (stereo unspecified): 3.7% (inactive). With `CCc1ccc2[nH]c(C(=O)Nc3ccc(Br)c(C)n3)cc2c1`, the inhibition was 5.3% (inactive).

With `O=C1NN(c2ccccc2)C(=O)/C1=C\c1ccc(-c2cc([N+](=O)[O-])ccc2O)o1`, the inhibition was 31.4% (inactive). Consider `O=C(COC(=O)c1ccc(NS(=O)(=O)c2cccs2)cc1)NCC1CCCO1` (stereo unspecified), for which the inhibition is -3% (inactive). Regarding `O=C(COC(=O)c1ccc(S(=O)(=O)Nc2ccccc2)cc1)NCc1ccco1`, the inhibition is -1.1% (inactive). On the same count and under the same terms, with `Nc1ccccc1N=c1ssnc1Cl` the figure was 4.1% (inactive); with `CCC(C)(C)n1nnnc1C(c1cc2ccc(OC)cc2[nH]c1=O)N1CCc2ccccc21` (stereo unspecified), 19.3% (inactive). Consider `COc1cc(/C=C/c2ccc3c(Br)cc(Br)c(O)c3n2)ccc1O`, for which the inhibition was 56.6% (active). On to `COc1ccc(C2CC(=O)N3CN(c4ccccc4F)CSC3=C2C#N)cc1OC` (stereo unspecified), for which the inhibition was 79.9% (inactive). Moreover, the inhibition under setting [1] stood at 38.6%.

On to `C/C(=N\NC(=O)c1ccccc1Cl)c1ccccn1`, for which the inhibition was 16.3% (inactive). The same measure, in the same setting: with `COc1c(S(=O)(=O)NCCCn2ccnc2)ccc(Cl)c1Cl` the figure was -0.3% (inactive); with `CCOC(=O)CCCCCN1C(=O)c2cccc3cccc(c23)C1=O`, -9.7% (inactive). With `CC(NCC(O)c1ccc([N+](=O)[O-])cc1)C12CC3CC(CC(C3)C1)C2` (stereo unspecified), the inhibition was 0.6% (inactive). Regarding `Nc1ccc2c(c1)C/C(=C/c1ccco1)C2=O`, the inhibition was 87.9% (active). For the molecule `O=C(CSc1nnc(SCc2ccccc2)s1)N/N=C/C=C/c1ccco1`, the inhibition was 50.1% (active). As for `COc1ccc(N(CC(=O)NCc2ccco2)S(C)(=O)=O)cc1`, the inhibition was 2.6% (inactive). As to `COc1cccc(N=c2oc3ccccc3cc2-c2nc3ccccc3[nH]2)c1`, the inhibition is 17.1% (inactive). As to `CCC(C)(C)n1nnnc1C(c1cc2ccc(OC)cc2[nH]c1=O)N1CCc2ccccc2C1` (stereo unspecified), the inhibition was 56.9% (active). With `O=C(Nc1nnc(C2CC2)s1)C1CC(=O)N(c2ccc3c(c2)OCCO3)C1` (stereo unspecified), the inhibition was 12.6% (inactive).

Consider `Cc1[nH]n(C(N)=S)c(=O)c1N=Nc1cccc([N+](=O)[O-])c1C`, for which the inhibition was 14.9% (inactive). Still for that read-out and setting: with `Fc1ccc(N=Cc2ccc[nH]2)cc1` the figure was -9.3% (inactive). Take `Cc1ccccc1C(=O)NC(C(N)=O)P(=O)(OC(C)C)OC(C)C` (stereo unspecified): the inhibition is -2.5% (inactive).

The values above are taken from PubChem BioAssay AID2073 (Sanford-Burnham Center for Chemical Genomics, 2009).
